# Experimental data reported in PubChem BioAssay AID2012 (Sanford-Burnham Center for Chemical Genomics, 2009).
# The campaign covered roughly 290,000 compounds. About 2,700 (0.93%) were called active. No rule for the calls is given here. The entries come from a sample that favours actives as a whole.
# Target: Eukaryotic translation initiation factor 4H (Homo sapiens) (UniProt Q15056)
# Experiment: eIF4H binding inhibition – biochemical, uHTS, fluorescence polarization, translation initiation inhibitor project, primary screen (AID 2012);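 also: calls also rest on retests at 20 µM and on dose response follow-up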
# Details: eIF4H fluorescence polarization binding assay, stronger effect = higher value
Compound,inhibition (at 35 µM),"inhibition (confirmation average, at 20 µM) [%]"
O=C(Nc1ccc2c(c1)OCO2)c1sc2cc(Cl)ccc2c1Cl,-4% (inactive),
COc1ccc(-c2nnn(CC(=O)N(CCO)C(C(=O)NC3CCCC3)c3ccc(F)cc3)n2)cc1 (centres undefined),-0.3% (inactive),
Cc1ccc(-c2nn(-c3ccccc3)cc2/C=C2\SC(=S)N(CCCCCC(=O)O)C2=O)o1,78.9% (active),68.5
Cc1ccc(N=C2NC(=O)/C(=C/C=C/c3ccco3)S2)cc1C,75.9% (active),90.3
Cc1cc(C)c2c3c(sc2n1)C(c1ccccc1)C(C#N)=C(N)O3 (centres undefined),1% (inactive),28.6
COCc1c(C(=O)N/N=C(\C)c2ccncc2)nnn1-c1nonc1N,1.9% (inactive),
Cc1cc(=O)oc(C)c1C(=O)NCCN(C)Cc1ccccc1,6.6% (inactive),
O=C(Nc1ncc2c(n1)CC(c1ccco1)CC2=O)c1ccc(Cl)cc1 (centres undefined),83.6% (active),
Cc1c(-c2ccccc2)nc(N)c(C#N)c1-c1cccs1,7.1% (inactive),
Cc1cc(NC(=O)CN2CCCC(C)C2)n(-c2nc3ccccc3s2)n1 (centres undefined),-0.6% (inactive),
CN(C(=O)CN1C(=O)CCSc2ccc(S(=O)(=O)N3CCCC3)cc21)c1ccccc1,-3.2% (inactive),
Cc1cc(OC(=O)c2c(Cl)cccc2Cl)nc(C)n1,-11.4% (inactive),
CCOc1ccc(N(CC(=O)NCCOc2ccccc2OC)S(=O)(=O)c2ccccc2)cc1,-3.8% (inactive),
Cn1c(=O)n(Cc2ccco2)c(=N)c2c3c(sc21)CCCC3,-14.4% (inactive),
O=C(CN1CCc2cc3c(cc2C1)OCCCO3)Nc1ccccc1,4.5% (inactive),
Cc1ccc(C(=O)O)cc1-c1ccc(/C=C2\SC(=O)N(CC(=O)Nc3ccc4c(c3)OCO4)C2=O)o1,59.7% (active),
Cc1cc(C)c2nc(-c3ccco3)cc(C(=O)O)c2c1,103% (active),
COc1ccc(CSc2nnnn2-c2ccc(O)cc2)cc1F,-12% (inactive),
CCCCCCc1cc2cc(-c3nnc(-c4ccccc4)o3)c(=O)oc2cc1O,70.4% (active),
CCOC(=O)c1c(C)[nH]c2c1-c1ccccc1C(=O)C2=O,-11% (inactive),
Brc1ccc(CSc2ccc(-c3ccco3)nn2)cc1,61% (inactive),-1.3
C=CCOc1cccc(C2C(C(=O)c3ccc(C)o3)=C(O)C(=O)N2CCCn2ccnc2)c1 (centres undefined),-4.1% (inactive),
O=C(/C=C/c1ccco1)Nc1ccc(Oc2ccccc2)cc1,2.4% (inactive),
O=C(CC12CC3CC(CC(C3)C1)C2)NCc1ccco1,-1% (inactive),

Compound,inhibition (at 35 µM),"inhibition (confirmation average, at 20 µM) [%]"
CC(C)CC(O)C1CCN(C(=O)CCc2nnc(-c3ccc4c(c3)OCO4)o2)CC1 (centres undefined),11.1% (inactive),
CCC(NC(=O)C1CCCC1)c1ccc(C)cc1 (centres undefined),-4.3% (inactive),
O=S(=O)(c1ccc(Cl)cc1)c1nc(-c2ccccc2F)oc1NCCN1CCOCC1,-7.4% (inactive),
Cc1ccc(C(=O)c2coc3ccc(O)c(CN(C)C)c23)cc1,-10.3% (inactive),
O=C(NC(=S)Nc1ncccn1)c1ccccc1Br,-2% (inactive),
Cc1ccnc2nc(C(=O)Nc3nnc(-c4ccccc4)o3)nn12,79.8% (active),77.1
O=C(NCc1cccnc1)c1ccccc1NC(=O)c1c(F)cccc1F,-10.7% (inactive),
S=C(NCc1cccs1)Nc1ccc(Cl)cc1,-10% (inactive),
CCOc1ccc(N(C)S(=O)(=O)c2cnc[nH]2)cc1,-1% (inactive),
CSc1ccc(/C=N/N2CCN(Cc3ccccc3Cl)CC2)cc1,0.6% (inactive),
O=C(N/N=C/c1cc(Cl)cc([N+](=O)[O-])c1O)C(O)(c1ccccc1)c1ccccc1,1.2% (inactive),
CCN(CC(=O)NCc1cccs1)C(=O)c1ccccc1F,-2.7% (inactive),
NS(=O)(=O)c1ccc(NC(=O)COC(=O)c2cc3ccccc3oc2=O)cc1,-1.4% (inactive),
O=C(NC1CCCC1)C(=O)c1c[nH]c2ccccc12,-6.1% (inactive),
COc1cc(/C=N\Nc2ccc([N+](=O)[O-])cn2)ccc1OCC(=O)O,-3.4% (inactive),
Cc1c(-c2cccc(Cl)c2)nc2ccccc2c1C(=O)OCC(=O)N(C)C1CCS(=O)(=O)C1 (centres undefined),-7% (inactive),
COc1ccc(C2CC(c3ccc([N+](=O)[O-])cc3)=NN2C(C)=O)cc1 (centres undefined),2.5% (inactive),
CC(C)(C)C1C/C(=C/c2ccco2)C(=O)/C(=C/c2ccco2)C1 (centres undefined),71.6% (active),82.6
COc1ccc(S(=O)(=O)N2CCOC2CNC(=O)C(=O)NCc2ccncc2)cc1C (centres undefined),-2.1% (inactive),
COc1ccc(NS(=O)(=O)c2ccc(N3CCN(CCO)CC3)c([N+](=O)[O-])c2)cc1,-9.3% (inactive),
Cc1[nH]n(C(N)=S)c(=O)c1N=Nc1ccc(Cl)cc1Cl,13.7% (inactive),
O=C(CCc1ccccc1)Nc1ccnn1C1CCN(Cc2ccc(OCCO)cc2)CC1,5.2% (inactive),
CN(CCC1CCOCC1)C(=O)CC1C(=O)NCCN1Cc1cccc(F)c1 (centres undefined),-3.2% (inactive),
O=c1c2ccccc2ncn1/N=C/c1ccccc1,4.2% (inactive),

Compound,inhibition (at 35 µM),"inhibition (confirmation average, at 20 µM) [%]"
Cc1ccc(N2NC(=O)/C(=C/C=C/c3ccco3)C2=O)cc1C,45.7% (inactive),
Cc1cc(C)c2nc(NC(=O)C3CCCO3)sc2c1 (centres undefined),-3.8% (inactive),
CN(C)S(=O)(=O)c1cccc(-c2nn(-c3ccccc3)cc2/C=C2\SC(=S)N(CC(=O)O)C2=O)c1,47.3% (inactive),
O=C1N/C(=C/c2cccn2-c2ccccc2)C(=O)N1c1cccc(Cl)c1,2.6% (inactive),
Cc1cc(OC(C)C(=O)NC2CC(C)(C)NC(C)(C)C2)c2c(C)cc(=O)oc2c1 (centres undefined),-0.9% (inactive),
COc1ccc(COC(=O)c2ccc(Cl)c(S(=O)(=O)N3CCOCC3)c2)cc1F,1.3% (inactive),
S=C(NCc1ccc2c(c1)OCO2)NCc1ccco1,-0.2% (inactive),
CC(=O)c1ccc(NC(=O)CCc2nnc3ccc(NCc4ccco4)nn23)cc1,38.5% (inactive),
COc1ccc(C(=O)C2CCCN(C(=O)c3ccc(OC)o3)C2)c(C)c1 (centres undefined),-2.6% (inactive),
O=C(CSc1ncccn1)N1CCCC1,-5.6% (inactive),
Cc1cc(C)cc(NC(=O)CCN2C(=O)c3ccccc3C2=O)c1,-1.3% (inactive),
CC(C)n1c(COc2ccccc2)nc2ccccc21,-1.5% (inactive),
CCc1nc2cccnc2n1-c1ccc(C(=O)O)cc1,91.6% (active),89.8
O=C(CCN1C(=O)[C@@H]2Cc3ccccc3CN2C1=O)NCc1ccccc1,-0.5% (inactive),
COc1ccc(CN2CCN(C(=O)CCC(=O)Nc3nnc(C(C)C)s3)CC2)cc1F,-7.1% (inactive),
C=CCn1c(SCc2csc(C)n2)nc2scc(-c3ccc(C)o3)c2c1=O,4.9% (inactive),
COc1ccc(S(=O)(=O)Nc2ccccc2C(=O)N2CCCC2)cc1C,-2.4% (inactive),
COc1ccc(-c2c(-c3ccc(OC)cc3O)nc(C)nc2C(F)(F)F)cc1,-5.5% (inactive),
CCNC(=S)NNC(=O)C1CCN(Cc2ccccc2)CC1,1.5% (inactive),
O=C(NCCN1CCOCC1)c1ccc(/C=C2\Sc3ccccc3N(Cc3ccc(F)cc3)C2=O)cc1,-7.3% (inactive),
O=C(/C=C/c1ccc2c(c1)OCO2)NCc1ccc(F)cc1,4.7% (inactive),
COc1ccc(Cl)cc1NC(=O)CCS(=O)(=O)c1ccc(Br)cc1,84.2% (active),
Cc1ccccc1NC(=O)CCNS(=O)(=O)c1ccc2[nH]c(=O)oc2c1,-5.4% (inactive),
CC(=O)N(CN1C(=O)C2C3C=CC(C3)C2C1=O)c1cccc(Cl)c1 (centres undefined),-5.8% (active),61.4

Compound,inhibition (at 35 µM),"inhibition (confirmation average, at 20 µM) [%]"
Cn1cccc1/C=C1\SC(=O)N(CC(=O)Nc2ccc(F)cc2)C1=O,1.6% (inactive),
COc1ccccc1N(C)C(=O)c1cc(S(=O)(=O)N2CCc3ccccc32)cn1C,-9.4% (inactive),
CCN(CC(=O)NCc1cccs1)C(=O)c1cccc(S(=O)(=O)Nc2ccccc2OC)c1,35.7% (active),53.9
Clc1ccccc1CSc1nnc(-c2ccco2)c(-c2ccco2)n1,96.6% (active),94.4
Cn1cc(/C=C/c2nc3ccccc3c(=O)n2-c2cccc([N+](=O)[O-])c2)c2ccccc21,-2.7% (inactive),
Cc1cc(NC(=O)[C@H](C)NC(=O)c2ccco2)ccc1Br,-0.5% (inactive),
O=[N+]([O-])c1ccc(NC(=S)N2CCN(c3ccccn3)CC2)cc1,-4.4% (inactive),
COc1ccccc1-n1c(-c2cc(-c3ccco3)[nH]n2)n[nH]c1=S,58% (active),74
NS(=O)(=O)c1ccc(NC(=S)N2CCCC2)cc1,102% (active),104
CS(=O)(=O)N1CCc2nc(-c3ccccc3)sc2C1,-3.4% (inactive),
Cc1ccc2sc(N(CCN(C)C)C(=O)/C=C/c3cccs3)nc2c1C,-10.2% (inactive),
Cn1cccc1C(=O)N1CCc2ccccc2C1,-1.9% (inactive),
COc1cccc(/C=N/NC(=O)CNC(=O)c2ccc(S(=O)(=O)N3CCOCC3)cc2)c1OC,7.4% (inactive),
Cc1cccc(NC(=O)/C(=C\c2ccco2)NC(=O)c2ccccc2)c1,57.6% (active),
O=C1NC(c2cccc(Cl)c2)Nc2ccccc21 (centres undefined),-8.5% (inactive),
COc1ccccc1OCCCC(=O)Nc1ccc2c(c1)OCCO2,-2.5% (inactive),
COc1ccc(Nc2cc(Cl)ccc2C(=O)O)cn1,96.9% (active),74
O=C1CCCC(O)=C1N=Nc1ccc2ncsc2c1,69.2% (active),94.3
Oc1ccc(C2Nc3cccc4cccc(c34)N2)cc1,97.3% (active),
O=c1nc2s/c(=C\c3ccco3)c(=O)n2nc1Cc1ccccc1,96.4% (active),
CCCc1cc(C(=O)Nc2ccc(Cl)cn2)cs1,2.5% (inactive),
COc1ccccc1CNC(=O)[C@@H]1CCCN1C(=O)[C@@H]1Cc2ccccc2CN1C(=O)OC(C)(C)C,-6.3% (inactive),
C=CCn1c(=O)c(C(=O)Nc2ncccc2O)c(O)c2ccccc21,22% (inactive),
